Laboratory results: paper PMC4552634, “A New Set of Chemical Starting Points with Plasmodium falciparum Transmission-Blocking Potential for Antimalarial Drug Discovery” (PLoS ONE, 2015)
In all, about 13,000 compounds went through this assay and about 3,200 (25%) showed an effect of 50% or more. Some of the results follow.

Each molecule was assayed on P. falciparum stage V gametocytes. Conditions: 48 h, 5 µM; inhibitor.
Parameters: BacTiter-Glo ATP luminescence viability of purified stage V gametocytes in 384-well plates, per cent inhibition versus DMSO

SMILES | % Inhibition [%]
Cc1cccc2c(C(=O)NC3CCN(Cc4ccccc4)CC3)cc(-c3cccnc3)nc12 [TCMDC-124900] | 15.64
CC1CN(c2cc(=O)n(Cc3ccc(NC(=O)Nc4ccc(-c5ccccc5)cc4)cc3)cn2)CC(C)N1 (stereo not drawn) [TCMDC-133372] | 24.66
COc1ccc2c(c1)c(C1CCN(CCCCNC(=O)c3ccc(-c4ccc(C(F)(F)F)cc4)cc3)CC1)cn2C(C)C [TCMDC-138801] | 16.06
COc1cccc(C=CC(=O)N(CCN)Cc2ccccc2)c1 [TCMDC-137725] | -7.766
CCCCNC(=O)C1CCCN(C(=O)c2ccc(O)c(-c3ccc(Cl)c(Cl)c3)c2)C1 (stereo not drawn) [TCMDC-140887] | -1.062
Cc1nc(-c2cccc(Nc3nccc(NCC(O)c4ccccc4)n3)c2)cs1 (stereo not drawn) [TCMDC-136565] | 4.289
O=C(Cc1ccc(NC(=O)c2ccc(O)c(-c3ccc(Cl)c(Cl)c3)c2)cc1)NCCN1CCOCC1 [TCMDC-140853] | -3.124
CC[C@H]1CN(Cc2ccccc2Br)CC[C@H]1CCCc1ccnc2ccc(O)cc12 [TCMDC-140335] | -7.327
Cc1cc(C(=O)CN2C(=O)NC3(CCOc4ccccc43)C2=O)c(C)n1Cc1ccc(F)cc1 (stereo not drawn) [TCMDC-125246] | -0.05637
FC(F)(F)c1ccc2[nH]c(-c3ccc(-c4ccc(CN5CCN(c6ccncc6)CC5)cc4)s3)nc2c1.O=C(O)C(F)(F)F [TCMDC-132920] | -8.718
Cc1nnc2c(NC(=O)NC3CCCC3)cc3cc(-c4ccc(CN5CCN(C)CC5)cc4)ccc3n12 [TCMDC-136717] | 93.03
CCc1cn2c3c(cc(C(=O)N[C@@H](Cc4cc(F)cc(F)c4)[C@H](O)CNC4CCOCC4)cc13)N(C)S(=O)(=O)CC2 [TCMDC-135797] | 26.1
Cc1[nH]c2ccccc2c1C(=O)CSc1nn(-c2ccccc2)c(=S)s1 [TCMDC-124893] | 60.68
FC(F)(F)c1cccc(CNCC2CCN(CC3CCCCC3)CC2)c1 [TCMDC-141677] | -8.545
CN(Cc1ccncc1)C(Cc1ccccc1)C1CCN(Cc2ccc(O)c(Cl)c2)CC1 (stereo not drawn) [TCMDC-124648] | -12.77
Cc1c(Cl)cccc1S(=O)(=O)Nc1ccc(CCN2CCC(N)CC2)cc1 [TCMDC-134083] | 99.61
CCNC(=O)NC1CCN(Cc2c(-c3cccs3)nc3ccccc3c2C(=O)N[C@@H](C)C2CCCCC2)CC1 [TCMDC-141704] | 101.3
CC(C)CCNCc1ccc(OCc2cccc(COc3ccc(CNCCC(C)C)cc3I)c2)c(I)c1 [TCMDC-137274] | 110.6
O=C(NCCCCCN1CCCN(C(=O)Nc2ccc(F)c(C(F)(F)F)c2)CC1)C1CC1c1ccc(Cl)c(Cl)c1 (stereo not drawn) [TCMDC-136254] | 10.75
CC(O)C1CCCCN1C(=O)c1cccc(-c2ccc(-c3nc4cc(C(F)(F)F)ccc4[nH]3)cc2)c1 (stereo not drawn) [TCMDC-132334] | -28.97
Cn1cnc(CCNC(=O)c2cccc(-c3cccc(-c4nc5cc(C(F)(F)F)ccc5[nH]4)c3)c2)c1 [TCMDC-132496] | 22.81

SMILES | % Inhibition [%]
COc1ccc(NC(=O)[C@H](CC(C)C)Nc2ccnc(NCCc3ccc(F)cc3)n2)cc1 [TCMDC-134826] | 23.86
O=C(Nc1ccc(OC2CCN(Cc3ccsc3)CC2)c(Cl)c1)c1ccco1 [TCMDC-134271] | 9.288
COc1ccc(CN2CCN(CC(=O)Nc3cc(Cl)ccc3-n3cncn3)CC2)cc1F [TCMDC-125242] | 66.84
CC[C@H](NC(=O)c1c(CN2CCC(N3CCCCC3)CC2)c(-c2ccccc2)nc2c(Cl)c(O)ccc12)c1ccccc1 [TCMDC-140367] | 17.06
O=C(Nc1ccc([N+](=O)[O-])cc1)c1nn(-c2ccccc2)cc1N=Cc1cccc(O)c1 [TCMDC-124108] | -28.07
CC1Cc2ccccc2N1S(=O)(=O)c1cc(OCC(F)(F)F)ccc1OCC(F)(F)F (stereo not drawn) [TCMDC-124044] | -9.787
NCCNS(=O)(=O)c1ccc(-c2ccnc3[nH]c(-c4ccncc4)cc23)cc1 [TCMDC-133364] | 20.68
CC(=O)Nc1ncc(C(=O)Nc2ccc(-c3cccc(-c4nc5ccc(F)cc5[nH]4)c3)cc2)s1 [TCMDC-136912] | 21.3
CCC(ON1C(N)=NC(N)=NC1(C)C)c1ccc(Cl)cc1 (stereo not drawn) [TCMDC-131709] | 18.34
O=C(/C=C/c1ccc(Cl)c(Cl)c1)NCCCCCN1CCC(CCNC(=O)c2snnc2-c2ccccc2)CC1 [TCMDC-140007] | -18.32
CN1CCN(CC(=O)Nc2ccc(-c3ccc(-c4nc5ccccc5[nH]4)s3)cc2)CC1 [TCMDC-136971] | -13.63
Nc1nc(N)c2c(Oc3cccc4ccccc34)cccc2n1 [TCMDC-137739] | -7.537
COc1cccc(C2C(C(=O)Nc3ccccc3)=C(C)N=c3sc(=Cc4ccc(O)cc4)c(=O)n32)c1 (stereo not drawn) [TCMDC-125613] | -17.06
COc1cc(NCC(O)CNc2cc(Cl)nc3ccccc23)nc2ccccc12 (stereo not drawn) [TCMDC-139359] | 31.96
O=C(NCCCCN1CCC(c2ccc3c(c2OCc2ccncc2)CCCC3)CC1)c1ccc(-c2ccc(C(F)(F)F)cc2)cc1 [TCMDC-138733] | 60.19
CCCOc1ccc(C(F)(F)F)cc1NC(=O)c1nc2nc(C)cc(C)n2n1 [TCMDC-125466] | -88.48
O=C(/C=C/c1ccc(Cl)cc1)NCCCCCN1CCC(C(=O)Nc2ccc(Cl)c(Cl)c2)CC1 [TCMDC-136123] | -40.47
CC(C)(CNC(=O)[C@@H]1CCCN(CCOc2ccc(F)c(F)c2)C1)c1nc(-c2ccc(Cl)c(O)c2)c(-c2ccncc2)[nH]1 [TCMDC-141137] | 11.15
CN(CCNCc1ccc(-c2cccc(-c3nc4ccccc4[nH]3)c2)cc1)S(C)(=O)=O.O=C(O)C(F)(F)F [TCMDC-132561] | 23.76
CC(C)C[C@H](NC(=O)c1ccc(OCCN2CCOCC2)cc1)C(=O)N[C@H](/C=N/N(C)C(=O)c1ccccc1)CCc1ccccc1 [TCMDC-135854] | 17.32
O=C1CN(C(=O)CCC2CCCC2)C(c2ccc(F)cc2)c2cc(F)ccc2N1 (stereo not drawn) [TCMDC-124463] | -48.27
